The results in this text go back to PubChem BioAssay (NCI).

About 83,000 compounds went through this panel and 20% of them were active in at least one assay; those are over-represented in the sample as a whole.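 In brief: 96-well plates, 48 h treatment, single concentration, percent growth endpoint.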 A number with no mark means an inactive call. Activity calls are given as the source filed them. How the source made its calls: active means growth percent below 10; inactive means the rest.

Common to all, as to experiment: NCI-60 one-dose screen, 48 h (100 = growth as untreated, 0 = no growth, -100 = all killed)
What all share (settings): 10 µM unless noted

The test system of assay [1] is SR leukemia.
The subject of assay [2] is RPMI-8226 leukemia.
Assay [3] concerns OVCAR-8 ovarian.
The test system of assay [4] is OVCAR-5 ovarian.
Assay [5] concerns SK-OV-3 ovarian.
For assay [6], the system named is IGROV1 ovarian.
Assay [7] deals with OVCAR-3 ovarian.
The subject of assay [8] is HS 578T breast.
Assay [9] has as its system NCI/ADR-RES ovarian.

Regarding `O=C(Nc1nc(-c2ccc(Br)cc2)cs1)c1cc(-c2ccc(Br)cc2)nc2ccc(Cl)cc12`, the growth was 70.4% in [1]; 85% in assay [2]; 88.1% in [3]; 104% in assay [4]; 78.2% in assay [5]; 60.5% in assay [6]. The values for the growth in [7], in assay [8] and in assay [9] were 86.9%, 95.2% and 89.7%, respectively.

In the case of `CCCCCCc1nc2nc(Cl)c(Cl)nc2[nH]1`, the growth is 62.9% in [1]; 28.2% in assay [2]; 71.9% in assay [3]; 97.4% in [4]; 92% in [5]; 57.7% in assay [6]. The figures for the growth in assay [7], in [8] and in assay [9] were 40.2%, 76.4% and 66.7%, respectively.

For `FC(F)(F)Oc1cccc(-c2cc(NCCCCCCNc3cc(-c4cccc(OC(F)(F)F)c4)nc4ccc(N5CCCC5)cc34)c3cc(N4CCCC4)ccc3n2)c1`, the growth in [1] is -40.7% (active); in assay [2] it was -34.3% (active); in assay [3] it was -50.2% (active); in assay [4] it was -29.4% (active); in assay [5], 89.8%; in [6], -64% (active). Besides, the growth is -95.9% (active) in assay [7], -4.44% (active) in [8] and 21.6% in assay [9].

In the case of `Clc1cc(Cl)cc(N2N=C(c3cccc(Nc4ccncc4)c3)CC2c2ccc(Br)cc2)c1` (centres undefined), the growth in [1] is 3.33% (active); in assay [2], 21.3%; in assay [3] it was -13.7% (active); in assay [4], 77.2%; in assay [5], 83.3%; in assay [6] it was 12.3%. For the same compound, the growth was 57.6% in assay [7], 46.7% in assay [8] and 51.2% in assay [9].

`CC[C@H](C)[C@@H]1NC(=O)[C@H](Cc2ccc(O)cc2)N(C)C(=O)[C@H](Cc2ccccc2)NC(=O)CN(C)C(=O)[C@@H]2CCCN2C(=O)[C@@H](Cc2ccccc2)N(C)C(=O)[C@H](CC(C)C)NC1=O`: the growth is 4.5% (active) in [1]; -33.3% (active) in assay [2]; 5.34% (active) in [3]; -7.89% (active) in assay [4]; 4.76% (active) in assay [5]; -8.42% (active) in [6]. Moreover, the growth in [7] was -10.7% (active); in [8] it was -12% (active); in assay [9], 70.7%.

Turning to `O=C(NCCc1ccccn1)OCc1nc2nc(Cl)nc(N3CCOCC3)c2[nH]1`, the growth in assay [1] is -23.3% (active); in assay [2], -23.8% (active); in assay [3], -0.399% (active); in assay [4] it was 69.9%; in assay [5], 30.1%; in assay [7], -79.5% (active). Further, the growth is 16.5% in assay [8] and 16.6% in assay [9].

With `COc1ccc(C(=O)/C=C/c2ccc(OCc3ccccc3)c(OC)c2)cc1OC`, the growth is 11.2% in assay [1]; -3.1% (active) in assay [2]; 17.4% in assay [3]; 107% in assay [4]; 91% in [5]; 84.3% in assay [6]. Also, the growth in assay [7] was 10.3%; in [8] it was 94.7%; in [9], 36.4%.

On to `COc1ccc(/C=N/C2=C(C#N)C(c3ccccc3[N+](=O)[O-])c3ccc4ccccc4c3O2)cc1` (centres undefined), for which the growth in [1] was 89.4%; in [2], 90.3%; in assay [3], 95.1%; in assay [4] it was 105%; in assay [5], 101%; in assay [6] it was 54.6%. Further, the growth in assay [7] is 77.4%; in assay [8] it was 95.3%; in assay [9], 95.8%.

For `COc1ccc(C(=O)c2cc3c(N)c(C(=O)Nc4ccc(Cl)cc4)sc3nc2C)cc1`, the growth is 36.4% in assay [1]; 74.6% in [2]; 50.2% in [3]; 86.7% in assay [4]; 73.5% in [5]; 90.6% in assay [6]. For the same compound, the growth in [7] is 73.3%; in assay [8], 60.3%; in [9] it was 75.3%.

`CN1CCN(CC#CCNC(=O)[C@]23CCC(C)(C)C[C@H]2C2=CC[C@@H]4[C@@]5(C)Cc6c([nH]c7ccccc67)C(C)(C)[C@@H]5CC[C@@]4(C)[C@]2(C)CC3)CC1`: the growth was -2.18% (active) in assay [1]; 53.2% in assay [2]; 77% in [3]; 98.9% in assay [4]; 87.1% in [5]; 81.3% in assay [6]. Besides, the values for the growth in assay [7], in assay [8] and in assay [9] were 72.2%, 77.9% and 76.9%, respectively.

As for `COc1ccc(/C=C/C(=O)c2ccc(OC)c(OC)c2)cc1O`, the growth was 18.6% in assay [1]; 65.2% in [2]; 28.5% in assay [3]; 97.5% in assay [4]; 104% in assay [5]; 74.5% in [6]. The growth in [7] was 18.8%; in assay [8] it was 92.6%; in assay [9] it was 5.7% (active).

For `O=C(Cc1ccc(/C=C/C(=O)c2ncc[nH]2)cc1)Nc1ccc(C(F)(F)F)cc1`, the growth in [1] was 0.627% (active); in assay [2], -38.2% (active); in [3], -2.81% (active); in [4] it was 78.9%; in assay [5], 73.3%; in assay [6], 23.7%. Besides, the growth in [7] is 1.88% (active); in assay [8], 36.1%; in assay [9], 60.3%.

Consider `N#CSCC1CC(O)(c2ccccc2)C(c2ccccc2)C(c2ccc(F)cc2)O1` (centres undefined), for which the growth is -3.15% (active) in [1]; 12.4% in assay [2]; 44.6% in [3]; 51.3% in assay [4]; 80.2% in [5]; 17.1% in assay [6]. Moreover, the growth in assay [8] is -11.2% (active); in assay [9], 35.3%.

Regarding `CCCCCCNC(=O)Oc1ccc(/C(=C(/CC)Cc2ccccc2)c2ccc(OCCN(CC)CC)cc2)cc1`, the growth was -27.3% (active) in assay [1]; 26.8% in assay [2]; 61.4% in assay [3]; 83.2% in assay [4]; 89% in assay [5]; 76.6% in assay [6]. Further, the growth is 72.4% in assay [7], 69.7% in assay [8] and 70.6% in assay [9].
